Test results: PubChem BioAssay (NCI)
Values joined by “and” are separate entries in the source; they are usually repeats but may differ in a detail not shown here. Identical values can stand only once. Compounds without any hit were thinned out: in the full panel of roughly 83,000, 20% have a hit.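 96-well plates, one dose, 48 hours. Percent growth reported; active if below 10.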 Active and inactive are the calls of the source.

System: MDA-MB-468 breast
Assay: NCI-60 one-dose screen, 48 h (100 = growth as untreated, 0 = no growth, -100 = all killed)
Conditions: 10 µM unless noted

Row | SMILES | growth
1 | O=C1CN(c2ccccc2)C(=O)C1C(=O)Nc1ccc(Cl)c(Cl)c1 (stereo not given) | 19.2% [100 µM] (inactive)
2 | [O-]/[N+](=C\c1ccccc1)CC1(O)CCCCC1 | 108% (inactive)
3 | Cc1c(C(=O)NCCC(=O)NO)sc2ncnc(Nc3ccc(NC(=O)Nc4cccc(C(F)(F)F)c4)cc3)c12 | 97.2% (inactive)
4 | CC(C)(C)c1[nH]nc2c1C(c1cc3ccccc3[nH]c1=O)Nc1cc(C(=O)OCc3ccccc3)ccc1N2 (stereo not given) | 43.7% (inactive)
5 | C=C1CC/C=C(\C)C(=O)C[C@@H]2[C@@H]1CC2(C)C | 79.1% (inactive)
6 | CCCNNC(=O)c1ccc(-c2ccc(NC(=O)CCCCCCC(=O)N[C@H](C(=O)N3C[C@H](O)C[C@H]3C(=O)N[C@@H](C)c3ccc(-c4scnc4C)cc3)C(C)(C)C)cc2)cc1 | -10.1% (active)
7 | CCOC(=O)c1nn(C2CCCCO2)c2ccc(NC(=O)CN3CCCC3)cc12 (stereo not given) | 111% (inactive)
8 | COc1ccc(C(=O)NC(=O)Nc2ccc3c(c2)NC(=O)/C3=C\c2[nH]c(C)c(C(=O)O)c2C)cc1 | 76.2% (inactive)
9 | COc1cc2c(cc1OC)-c1ccc3cc4c(cc3c1N(CCN(C)C)C2)OCO4 | -30.4% (active)
10 | CSc1nc2sc3cccc(Cl)c3n2c(=N)c1C#N | 90.4% (inactive)
11 | COCCOCCCl | 102% (inactive)
12 | OC1Cc2ccccc2C1 | 105% (inactive)
13 | COc1ccc2nc3c(cc2c1)C(=O)CC(C(F)(F)F)C3 (stereo not given) | 35.6% (inactive)
14 | C(=C(\C1=NCCN1)n1cnc2ccccc21)/c1cccc2ccccc12 | 80.6% (inactive)
15 | O=[N+]([O-])c1cc(CCl)ccc1OCCBr | 92.4% (inactive)
16 | O=C1N=c2cc3c(cc2=C/C1=C/c1sc(=S)n(CCc2ccc(O)cc2)c1O)OCCO3 | 42.5% (inactive)
17 | CC(C)CCN(CCC(C)C)CC(=O)Nc1ccc(S(=O)(=O)c2ccc(NC(=O)CN(CCC(C)C)CCC(C)C)cc2)cc1 | 46.5% (inactive)
18 | CCC/C=C(/C(C)=O)C(=O)OCC | 88.3% (inactive)
19 | Nc1ccc2cc(S(=O)(=O)O)cc(O)c2c1N=Nc1ccc(F)cc1 | 118% (inactive)
20 | COc1cc2nc(-c3ccc(Cl)cc3)cc(OCCCN3CCCC3)c2cc1OC | 43.5% (inactive)

Row | SMILES | growth
21 | O=C(/C=C/c1cn(-c2ccccc2)nc1-c1ccccc1)OCc1cn(-c2cccc([N+](=O)[O-])c2)nn1 | 107% (inactive)
22 | O=S(=O)(Nc1ccsc1-c1nc(-c2ccccc2)no1)c1cc(Cl)cc(Cl)c1 | 88.6% (inactive)
23 | COC(=O)c1nc(=S)[nH]c(C(=O)OC)c1C(=O)c1ccccc1 | 97.3% (inactive)
24 | CC(=O)Nc1ccc(O)c(C)c1 | 111% (inactive)
25 | CC(=O)OCCO | 98.6% (inactive)
26 | CSc1nn2c(-c3ccc4ccccc4c3)ccnc2c1C#N | 41.3% (inactive)
27 | Cc1cc2ccccc2nc1-c1ccccc1F | 105% (inactive)
28 | O=C(CI)Nc1ccc(O)c2ccccc12 | -71.7% (active)
29 | CC(C)(C)n1cc(-c2ccnc(NCCNS(=O)(=O)c3ccccc3)c2)c(-c2cccc(O)c2)n1 | 11.1% (inactive)
30 | C=C(C)[C@@H]1CC[C@]2(C(=O)N=C=S)CC[C@]3(C)[C@H](CC[C@@H]4[C@@]5(C)CCC(=O)C(C)(C)[C@@H]5CC[C@]43C)[C@@H]12 | 11.2% (inactive)
31 | Clc1ccc2oc3c(NCCCN4CCOCC4)c4ccccc4nc3c2c1 | 5.24% (active)
32 | O=C1C=CC(=O)N1CO | 117% (inactive)
33 | Cc1ccc(NC(=O)CCl)cc1Cl | 108% (inactive)
34 | COc1cc(Cl)cc(-c2nn(C(=O)NCCN3CCOCC3)cc2-c2ccncc2)c1 | 27.6% (inactive)
35 | O=C(CCC(C(=O)c1ccccc1)c1ccccc1)c1ccccc1 (stereo not given) | 35.9% (inactive)
36 | O=C(NC(CSSCC(NC(=O)OCc1ccccc1)C(=O)O)C(=O)O)OCc1ccccc1 (stereo not given) | 84.5% (inactive) and 102% (inactive)
37 | CCOC(=O)COc1c(C)cc(SSc2cc(C)c(OCC(=O)OCC)c(C)c2)cc1C | 109% (inactive)
38 | N#C/C(=C1\SC(=O)CN1c1ccccc1)c1nc2ccccc2s1 | 115% (inactive)
39 | Cc1ccc(S(=O)(=O)NC(CCC(=O)Nc2ccccc2)C(=O)Nc2ccccc2)cc1 (stereo not given) | -20.6% (active)
40 | Nc1ccc([N+](=O)[O-])cc1N=C/C=C/c1ccccc1 | 46.4% (inactive)
